Screening results (PubChem)
This is a sample that favours compounds with a hit; in the whole collection about 7.9% have one here.
HT1080 IDH1KD tx = toxicity to HT-1080 IDH1 knockdown cells (counter line); HT-1080 IDH1 knockdown viability, ATP luminescence, 48 h; Potency, µM (doses to about 46.1 µM), without a hit: at the highest dose activity, negative = toxicity, most hits filed as cytotoxic; actives 2% (n = 360,000);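 note: 0% = DMSO wells and -100% = cell-free medium wells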
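In this qHTS, HT-1080 cells depleted of IDH1 are exposed for 48 h at 37 °C to compound titrations. Toxicity is scored from CellTiter-Glo luminescence, with DMSO as full viability and medium alone as none.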
HT1080NT lethal = kills 2HG-producing HT-1080-NT fibrosarcoma cells. HT-1080-NT fibrosarcoma viability, CellTiter-Glo ATP luminescence, 48 h. Potency, µM (doses to about 46.1 µM), inactives show at the highest dose activity, negative = less viability, most hits filed as cytotoxic. actives 1.6% (n = 360,000);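 note: NT is the 2HG producing partner of a matched IDH1 knockdown line; 0% = DMSO-treated cells and -100% = media-only wells without cells; nearly all actives have a fitted effect of over 55% in size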
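Viability by CellTiter-Glo luminescence after 48 h compound exposure at 37C of HT-1080-NT cells (750/well, RPMI, 5% FBS). % activity scaled between DMSO wells and medium-only wells, then curve-fitted and categorized by curve class.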
MCF10A rereplic = inducers of DNA re-replication in MCF 10A breast cells. MCF 10A DNA re-replication, Hoechst nuclear intensity, 48 h. actives 2.9% (n = 350,000). Potency, µM (titrated, usually from 46.1 µM), inactives show at the highest dose activity, positive = re-replication, actives largely listed as activators; note: % of control where 0% means no effect; nearly all actives have a fitted effect of over 50% in size
KB-3-1 tox = KB-3-1 parental cell cytotoxicity; KB-3-1 viability, CellTiter-Glo ATP luminescence, 72 h; Potency, µM (highest dose often 46.1 µM), actives largely listed as cytotoxic; actives 1.4% (n = 400,000); AID 1347075; note: % is set by controls: 0 for no effect and ±100 for the full control effect; nearly all actives have a fitted effect of over 60% in size
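Viability of parental KB-3-1 cells, measured by CellTiter-Glo luminescence, followed a 72 h incubation at 37 °C with pinned compounds in phenol-red-free DMEM containing 10% FBS.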
KB-V1 MDR tox = kills drug-selected multidrug resistant KB-V1 cells. KB-V1 MDR cells viability, CellTiter-Glo, 72 h. Potency, µM (doses to about 46.1 µM), most hits filed as cytotoxic. actives 3.4% (n = 400,000). AID 1347076; note: % is set by controls: 0 for no effect and ±100 for the full control effect; nearly all actives have a fitted effect of over 60% in size
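Luminescent ATP read-out (CellTiter-Glo, 10 min) measures survival of drug-selected KB-V1 MDR cells after 72 h, 37 degrees C compound exposure. Medium: phenol-red-free DMEM, 10% FBS. Values from fitted concentration-response curves.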
SW480 rereplic = inducers of DNA re-replication in SW480 colon cancer cells. Potency, µM (top dose mostly 46.1 µM), inactives show at the top dose re-replication activation, most hits filed as activators. SW480 DNA re-replication, Hoechst DNA content imaging, 48 h. actives 1.8% (n = 340,000); note: % of control where 0% means no effect; nearly all actives have a fitted effect of over 55% in size
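First, 250 cells per well were seeded. Next, compound or vehicle (23 nL) was pinned in, plates sat 48 hr at 37 C. Finally Hoechst was added for 40 min before fluorescence scanning.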
* marks the source's active call; other numbers are inactive results; i = inactive; u = inconclusive; x = no result shown; ! = repeats disagree; [ ] = dose if it differs, or a comment. Calls come from the whole dose curve; as a rule, active = well fitted curve in the direction sought with a large enough effect; inconclusive = small, poorly fitted or top-dose-only effect, or another doubt; inactive = no such curve, though single readings can be large; an effect the other way counts as inactive or inconclusive. Potency is the fitted concentration of half-maximal effect.

SMILES	HT1080 IDH1KD tx	HT1080NT lethal	MCF10A rereplic	KB-3-1 tox	KB-V1 MDR tox	SW480 rereplic
COC(=O)c1ccc(NC(=O)c2ccc(CN3CCOCC3)cc2)cc1	u	u	u	i	2.6µM*	-9%
COc1nc(N)c(C#N)c(-c2ccc(N(C)CCC#N)cc2)c1C#N	-7%	0%	18µM*	i	u	15%
CCCCOC(=O)c1ccc(Nc2ncnc3c2cnn3-c2cccc(C)c2)cc1	x	x	x	i	i	x
COC(=O)[C@H](CCSC)NC(=O)c1cc2c(cn1)[nH]c1ccccc12	16%	6%	3%	i	i	3%
COc1cc(C(=O)OCC#N)ccc1OCc1c(C)noc1C	26µM*	u	4.1µM*	u	u	10µM*
CCn1c2ccccc2c2cc(NC(=O)CN(C)CC(=O)Nc3ccc(N4CCOCC4)cc3)ccc21	26µM*	-8%	-7%	u	u	4%
O=C(CC[C@H]1O[C@@H](n2cnc3c(NC(=O)c4ccccc4)ncnc32)[C@H](O)[C@@H]1O)N[C@@H](CO)c1ccccc1	7%	30%	x	i	u	x
CCOc1ccc(Oc2cc(NC(=O)c3ccco3)cc([N+](=O)[O-])c2)cc1	-7%	-6%	u	i	i	5%
COc1ccc(CNc2ncnc3c2[nH]c2ccccc23)cc1	21µM*	16µM*	u	i	13µM*	97%
CCCCCn1cnc2sc(CC)cc2c1=O	4%	12%	3%	i	15µM*	0%
CCOC(=O)C1CCN(S(=O)(=O)c2ccc(-n3cnnn3)c(C)c2)CC1	-2%[9.24 µM]	-1%	12µM*	i	i	u
CCc1nnc(NC(=O)c2cc3c(s2)CCCCC3)s1	-9%	-7%	0%	i	i	-9%
COc1ccc(OC)c(NS(=O)(=O)c2ccc(N3CCCC3=O)cc2)c1	0.52µM*	0.52µM*	u	0.82µM*	2.1µM*	0.82µM*
CCOC(=O)c1sc(NC(=O)CSc2n[nH]c(-c3ccncc3)n2)c(C#N)c1C	u	u	24%	u	i	-3%
NC(=O)C1CCN(C(=O)c2ccc(Cl)c(S(=O)(=O)N3CCc4ccccc43)c2)CC1	-1%	-1%	x	i	u	x
CC1(c2ccccn2)Nc2ccccc2-c2nc3ccccc3n21 (stereo not given)	3%	1%	5%	i	16µM*	-7%
N#CCCN(NC1=NS(=O)(=O)c2ccccc21)C(=O)c1ccccc1Br	14%	-4%	1%	i	i	-4%
Cc1ccc(OCCn2c(Br)nc3c2c(=O)n(C)c(=O)n3C)cc1	0%	0%	-4%	21µM*	u	-5%
Cc1ccc(C)c(N2CCN(C3C(=O)Nc4ccccc4-n4nnnc43)CC2)c1 (stereo not given)	16µM*	u	x	15µM*	12µM*	x
CCn1c2ccccc2c2cc(NC(=O)c3cccc([N+](=O)[O-])c3C)ccc21	13µM*	23µM*	18µM*	u	u	10µM*
CCCc1cc(=O)oc2c(C)c(OC(C)C(=O)NCCN3CCOCC3)ccc12 (stereo not given)	4%	5%	15%	i	i	-11%
COC(=O)c1sccc1S(=O)(=O)N(CC(=O)Nc1cc(C)cc(C)c1)c1ccc(Cl)cc1	x	x	x	i	i	x
C[C@H](CO)N1C[C@H](C)[C@@H](CN(C)C(=O)Nc2ccc(C(F)(F)F)cc2)Oc2c(NS(=O)(=O)c3cn(C)cn3)cccc2C1=O	-1%	-22%	-5%	i	i	-6%
COc1ccc(OC)c(N2CC(O)=C(c3nc4ccccc4s3)C2=N)c1	-17%	-11%	16%	i	i	2%
Cc1cc(C)n(-c2nc3ccccc3nc2N2CCCC2)n1	0%	14%	0%	i	13µM*	-10%
SMILES	HT1080 IDH1KD tx	HT1080NT lethal	MCF10A rereplic	KB-3-1 tox	KB-V1 MDR tox	SW480 rereplic
Cc1ccc(C)c(NC(=O)CN(C)C(=O)c2ccc(-c3cccc(C(F)(F)F)c3)o2)c1	5%	-3%	20%	i	18µM*	-3%
CC(C)CCOc1ccc(Cn2c(=O)sc3ccccc32)cc1	x	x	x	i	i	x
COc1ccc(C(=O)C[n+]2cccc3cc(OC)ccc32)cc1	-9%	-16%	-3%	16µM*	i	-1%
Cc1ccc(-n2nnnc2SCc2nnc(-c3ccccc3Br)o2)c(C)c1	-6%	-26%	-2%	i	10µM*	2%
O=C(C(=O)N1CCCN(Cc2ccc(F)cc2)CC1)c1ccccc1	-5%	1%	x	i	u	x
COCCCNC(=O)COc1ccc(S(=O)(=O)NCc2ccccc2)cc1Cl	2%	5%	1%	i	21µM*	-5%
COC(=O)c1cc(S(=O)(=O)N2c3ccccc3CC2C)cn1C (stereo not given)	-1%	-2%	7%	i	i	3%
CNc1c(Br)cc(/C=C2\C=Cc3ccccc32)cc1Br	x	x	x	i	i	x
Cc1ccc(OC(=O)c2ccc([N+](=O)[O-])cc2Cl)cn1	1%	4%	-2%	i	i	-2%
Cc1[nH]cnc1C(=O)N/N=C/c1c(Cl)cccc1Cl	u	u	4%	16µM*	21µM*	0%
